# PMC7862700, “An all-to-all approach to the identification of sequence-specific readers for epigenetic DNA modifications on cytosine”
# Legend:
# Experiment in all cases: DAPPL (digital affinity profiling via proximity ligation, sequencing); 10 mM Tris-HCl pH 7.5, 50 mM NaCl, 1 mM DTT, 4% glycerol, room temperature, 30 min; GST-TFs on glutathione beads, 16-mer random dsDNA library, 0.1% formaldehyde crosslink after washing; high values mean tight binding
# Details in all cases: protein: recombinant; tags: N-terminal GST; dsDNA, one strand shown
# FLI1 = biological target: T1, FLI1 (Homo sapiens, UniProt Q01543 1-452)
# T1 sequence: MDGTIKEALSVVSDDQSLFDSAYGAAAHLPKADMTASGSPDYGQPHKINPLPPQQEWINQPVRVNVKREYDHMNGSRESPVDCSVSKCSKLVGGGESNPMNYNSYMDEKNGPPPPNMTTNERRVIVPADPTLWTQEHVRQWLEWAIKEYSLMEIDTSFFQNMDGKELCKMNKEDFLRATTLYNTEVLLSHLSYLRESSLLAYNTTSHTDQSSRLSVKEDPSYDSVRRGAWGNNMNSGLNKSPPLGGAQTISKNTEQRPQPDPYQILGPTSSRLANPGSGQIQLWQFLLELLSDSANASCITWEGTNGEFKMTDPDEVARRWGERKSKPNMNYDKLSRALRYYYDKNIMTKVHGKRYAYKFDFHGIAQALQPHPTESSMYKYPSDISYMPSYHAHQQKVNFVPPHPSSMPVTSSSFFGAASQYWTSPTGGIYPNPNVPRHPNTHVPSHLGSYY
# Outline: (§1)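 In yeast, human transcription factors were expressed with a GST fusion, then pulled down on glutathione beads and given DNA barcodes. Pooled with a tag-only sample, they were exposed to 200 nmole of a 16-mer random double-stranded DNA library (Tris/NaCl/DTT/glycerol buffer, room temperature, 30 min), washed, crosslinked with 0.1% formaldehyde, proximity-ligated using BsaI/T4 ligase for 1 h at 37 °C, PCR-amplified and read on an Illumina NextSeq500. Each hexamer's frequency of reads for a factor, divided by the matching frequency for the tag-only sample, gives the binding signal.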
# ELK1 = biological target: T2, ELK1 (Homo sapiens, UniProt P19419 1-428)
# T2 sequence: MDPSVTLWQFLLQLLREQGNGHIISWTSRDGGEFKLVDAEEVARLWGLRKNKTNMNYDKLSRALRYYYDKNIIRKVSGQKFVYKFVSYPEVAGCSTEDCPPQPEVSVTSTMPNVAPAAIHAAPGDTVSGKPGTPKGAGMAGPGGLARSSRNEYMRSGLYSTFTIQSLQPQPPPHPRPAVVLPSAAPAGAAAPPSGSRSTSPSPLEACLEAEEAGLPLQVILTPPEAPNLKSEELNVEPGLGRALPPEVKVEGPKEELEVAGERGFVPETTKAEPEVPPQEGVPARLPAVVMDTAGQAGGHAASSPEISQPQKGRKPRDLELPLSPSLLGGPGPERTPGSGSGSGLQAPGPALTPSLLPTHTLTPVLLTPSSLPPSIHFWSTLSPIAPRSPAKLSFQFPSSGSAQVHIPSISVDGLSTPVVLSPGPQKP
# Outline: as §1
# GABPA = biological target: T3, GABPA (Homo sapiens, UniProt Q06546 1-454)
# T3 sequence: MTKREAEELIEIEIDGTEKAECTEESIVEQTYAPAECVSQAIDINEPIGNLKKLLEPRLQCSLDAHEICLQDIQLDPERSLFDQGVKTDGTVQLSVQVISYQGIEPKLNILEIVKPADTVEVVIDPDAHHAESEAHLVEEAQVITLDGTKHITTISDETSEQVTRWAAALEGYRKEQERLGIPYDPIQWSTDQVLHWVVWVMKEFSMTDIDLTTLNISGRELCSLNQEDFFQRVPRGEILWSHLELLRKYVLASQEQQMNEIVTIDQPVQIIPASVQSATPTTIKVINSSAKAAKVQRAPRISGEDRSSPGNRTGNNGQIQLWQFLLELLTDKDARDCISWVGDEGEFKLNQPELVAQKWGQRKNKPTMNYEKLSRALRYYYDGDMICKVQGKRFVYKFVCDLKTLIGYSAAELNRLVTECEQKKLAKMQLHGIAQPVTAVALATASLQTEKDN
# Outline: as §1
# ELF4 = ELF4 (Homo sapiens, UniProt Q99607 1-663)
# Outline: as §1
# ELK4 = biological target: T4, ELK4 (Homo sapiens, UniProt P28324-2 1-405)
# T4 sequence: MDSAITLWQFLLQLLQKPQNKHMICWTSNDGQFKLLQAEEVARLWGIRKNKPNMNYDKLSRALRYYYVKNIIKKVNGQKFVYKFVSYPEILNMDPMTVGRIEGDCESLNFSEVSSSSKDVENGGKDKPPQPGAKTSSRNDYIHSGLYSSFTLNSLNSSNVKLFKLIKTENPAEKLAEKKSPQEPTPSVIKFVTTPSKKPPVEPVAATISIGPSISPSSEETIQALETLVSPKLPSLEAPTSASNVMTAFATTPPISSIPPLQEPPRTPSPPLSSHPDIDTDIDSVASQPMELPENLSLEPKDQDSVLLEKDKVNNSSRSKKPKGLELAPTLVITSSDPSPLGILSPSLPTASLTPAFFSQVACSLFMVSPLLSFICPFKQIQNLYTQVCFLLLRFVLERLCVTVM
# Outline: as §1
# ERF = biological target: T5, ERF (Homo sapiens, UniProt P50548 1-548)
# T5 sequence: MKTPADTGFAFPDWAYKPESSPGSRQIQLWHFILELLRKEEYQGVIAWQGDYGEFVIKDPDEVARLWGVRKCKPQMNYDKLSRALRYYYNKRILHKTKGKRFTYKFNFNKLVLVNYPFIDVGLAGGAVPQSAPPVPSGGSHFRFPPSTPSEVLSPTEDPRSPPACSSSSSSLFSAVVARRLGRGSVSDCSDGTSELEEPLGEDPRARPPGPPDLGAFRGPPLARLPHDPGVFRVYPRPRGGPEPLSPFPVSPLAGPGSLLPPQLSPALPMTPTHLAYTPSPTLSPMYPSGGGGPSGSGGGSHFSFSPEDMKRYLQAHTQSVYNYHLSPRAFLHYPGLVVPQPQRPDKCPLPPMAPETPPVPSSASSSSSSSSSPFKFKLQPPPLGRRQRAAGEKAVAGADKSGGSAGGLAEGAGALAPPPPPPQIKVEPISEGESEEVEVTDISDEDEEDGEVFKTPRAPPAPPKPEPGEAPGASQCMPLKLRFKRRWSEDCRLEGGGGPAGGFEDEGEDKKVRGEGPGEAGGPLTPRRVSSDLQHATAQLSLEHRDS
# Outline: as §1
# ETV3L = biological target: T6, ETV3L (Homo sapiens, UniProt Q6ZN32 1-361)
# T6 sequence: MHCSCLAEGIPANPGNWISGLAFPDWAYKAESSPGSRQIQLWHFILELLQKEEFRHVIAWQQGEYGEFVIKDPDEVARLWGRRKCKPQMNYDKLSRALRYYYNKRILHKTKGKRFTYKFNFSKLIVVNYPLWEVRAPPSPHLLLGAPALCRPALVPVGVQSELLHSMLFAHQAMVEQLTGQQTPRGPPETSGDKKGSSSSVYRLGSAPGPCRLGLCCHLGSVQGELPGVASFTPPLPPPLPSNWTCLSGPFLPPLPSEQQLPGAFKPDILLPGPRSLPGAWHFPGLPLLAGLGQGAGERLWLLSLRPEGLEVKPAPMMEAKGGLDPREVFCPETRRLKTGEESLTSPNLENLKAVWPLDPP
# Outline: as §1
# ELF1 = ELF1 (Homo sapiens, UniProt P32519 1-619)
# Outline: as §1
# SPIC = biological target: T7, SPIC (Homo sapiens, UniProt Q8N5J4 1-248)
# T7 sequence: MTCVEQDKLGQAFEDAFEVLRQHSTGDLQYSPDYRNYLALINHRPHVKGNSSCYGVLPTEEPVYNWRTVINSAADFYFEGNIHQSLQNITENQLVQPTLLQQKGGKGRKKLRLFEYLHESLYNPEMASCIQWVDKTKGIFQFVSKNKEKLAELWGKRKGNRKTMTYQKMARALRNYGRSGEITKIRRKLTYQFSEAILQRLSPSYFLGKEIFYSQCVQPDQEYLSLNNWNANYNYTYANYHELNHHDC
# Outline: as §1
# ETV2 = biological target: T8, ETV2 (Homo sapiens, UniProt O00321 1-342)
# T8 sequence: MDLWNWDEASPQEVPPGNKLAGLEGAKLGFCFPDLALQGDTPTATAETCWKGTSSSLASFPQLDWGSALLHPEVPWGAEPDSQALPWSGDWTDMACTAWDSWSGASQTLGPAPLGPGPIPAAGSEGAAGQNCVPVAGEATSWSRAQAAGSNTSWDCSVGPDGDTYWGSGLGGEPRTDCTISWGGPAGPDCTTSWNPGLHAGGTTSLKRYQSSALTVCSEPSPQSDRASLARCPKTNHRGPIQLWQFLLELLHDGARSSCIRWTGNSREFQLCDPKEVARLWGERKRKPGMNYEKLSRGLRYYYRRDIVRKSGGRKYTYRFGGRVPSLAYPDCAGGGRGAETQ
# Outline: as §1
# ETV7 = biological target: T9, ETV7 (Homo sapiens, UniProt Q9Y603 1-341)
# T9 sequence: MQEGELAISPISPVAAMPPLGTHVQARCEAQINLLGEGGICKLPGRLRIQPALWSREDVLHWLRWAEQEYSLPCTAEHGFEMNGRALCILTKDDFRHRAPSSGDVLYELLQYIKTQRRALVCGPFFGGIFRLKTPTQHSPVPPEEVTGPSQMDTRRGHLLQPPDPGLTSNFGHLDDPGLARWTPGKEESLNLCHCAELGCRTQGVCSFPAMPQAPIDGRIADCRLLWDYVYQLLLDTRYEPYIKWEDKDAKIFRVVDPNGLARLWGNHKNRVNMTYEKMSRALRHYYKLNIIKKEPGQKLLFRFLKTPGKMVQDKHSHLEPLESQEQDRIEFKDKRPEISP
# Outline: as §1
# ELF4, sequence (Q99607 whole entry): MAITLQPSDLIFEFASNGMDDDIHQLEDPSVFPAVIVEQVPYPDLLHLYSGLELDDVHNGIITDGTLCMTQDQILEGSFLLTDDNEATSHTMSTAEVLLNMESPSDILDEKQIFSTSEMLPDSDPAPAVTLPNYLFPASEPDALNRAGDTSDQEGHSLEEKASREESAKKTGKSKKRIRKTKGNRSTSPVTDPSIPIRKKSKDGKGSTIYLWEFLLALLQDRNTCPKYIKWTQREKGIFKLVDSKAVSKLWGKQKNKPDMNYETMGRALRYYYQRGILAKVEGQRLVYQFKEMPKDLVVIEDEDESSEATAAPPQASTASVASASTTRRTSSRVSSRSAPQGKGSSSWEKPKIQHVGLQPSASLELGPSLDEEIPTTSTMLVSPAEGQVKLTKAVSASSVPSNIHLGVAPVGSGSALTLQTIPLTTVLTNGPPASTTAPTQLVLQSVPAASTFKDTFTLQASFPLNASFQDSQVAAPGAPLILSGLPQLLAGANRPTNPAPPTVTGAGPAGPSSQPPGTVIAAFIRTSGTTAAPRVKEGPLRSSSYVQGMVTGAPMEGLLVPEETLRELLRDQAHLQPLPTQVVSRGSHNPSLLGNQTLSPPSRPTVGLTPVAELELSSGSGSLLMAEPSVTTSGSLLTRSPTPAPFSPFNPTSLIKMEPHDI
# ELF1, sequence (P32519 whole entry): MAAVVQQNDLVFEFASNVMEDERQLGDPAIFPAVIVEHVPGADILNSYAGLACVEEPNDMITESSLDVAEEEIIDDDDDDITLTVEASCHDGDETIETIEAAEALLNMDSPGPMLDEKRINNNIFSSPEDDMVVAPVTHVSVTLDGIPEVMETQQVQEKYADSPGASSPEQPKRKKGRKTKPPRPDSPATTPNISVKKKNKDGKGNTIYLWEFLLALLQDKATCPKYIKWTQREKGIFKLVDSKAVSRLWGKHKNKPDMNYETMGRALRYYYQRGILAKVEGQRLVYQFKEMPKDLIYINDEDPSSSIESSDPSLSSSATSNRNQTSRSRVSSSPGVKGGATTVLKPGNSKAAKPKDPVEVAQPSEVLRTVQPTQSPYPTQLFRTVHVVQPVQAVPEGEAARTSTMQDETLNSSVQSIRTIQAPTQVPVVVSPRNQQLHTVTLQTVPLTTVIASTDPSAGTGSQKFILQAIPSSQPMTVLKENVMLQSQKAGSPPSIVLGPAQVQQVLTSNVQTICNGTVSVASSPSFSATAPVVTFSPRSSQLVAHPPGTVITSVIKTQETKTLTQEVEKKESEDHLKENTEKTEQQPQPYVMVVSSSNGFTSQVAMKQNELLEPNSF
sequence,measurement,setting,value
GACTGC,binding signal,FLI1,"1.03 fold enrichment (6-mer frequency, TF over GST control)"
same,binding signal,ELK1,"1.03 fold enrichment (6-mer frequency, TF over GST control)"
same,binding signal,GABPA,"1.11 fold enrichment (6-mer frequency, TF over GST control)"
same,binding signal,ELF4,"1.01 fold enrichment (6-mer frequency, TF over GST control)"
same,binding signal,ELK4,"1.08 fold enrichment (6-mer frequency, TF over GST control)"
same,binding signal,ERF,"1.03 fold enrichment (6-mer frequency, TF over GST control)"
same,binding signal,ETV3L,"1.02 fold enrichment (6-mer frequency, TF over GST control)"
GCGTTG,binding signal,FLI1,"1.1 fold enrichment (6-mer frequency, TF over GST control)"
same,binding signal,ELF1,"1.01 fold enrichment (6-mer frequency, TF over GST control)"
same,binding signal,SPIC,"1.03 fold enrichment (6-mer frequency, TF over GST control)"
same,binding signal,ETV2,"1.01 fold enrichment (6-mer frequency, TF over GST control)"
same,binding signal,ERF,"1.12 fold enrichment (6-mer frequency, TF over GST control)"
same,binding signal,ETV3L,"1.03 fold enrichment (6-mer frequency, TF over GST control)"
same,binding signal,ETV7,"1.01 fold enrichment (6-mer frequency, TF over GST control)"
